Data: publication PMC7862700, “An all-to-all approach to the identification of sequence-specific readers for epigenetic DNA modifications on cytosine”

Molecular target: T1, GABPA (Homo sapiens, UniProt Q06546 1-454)
T1 sequence: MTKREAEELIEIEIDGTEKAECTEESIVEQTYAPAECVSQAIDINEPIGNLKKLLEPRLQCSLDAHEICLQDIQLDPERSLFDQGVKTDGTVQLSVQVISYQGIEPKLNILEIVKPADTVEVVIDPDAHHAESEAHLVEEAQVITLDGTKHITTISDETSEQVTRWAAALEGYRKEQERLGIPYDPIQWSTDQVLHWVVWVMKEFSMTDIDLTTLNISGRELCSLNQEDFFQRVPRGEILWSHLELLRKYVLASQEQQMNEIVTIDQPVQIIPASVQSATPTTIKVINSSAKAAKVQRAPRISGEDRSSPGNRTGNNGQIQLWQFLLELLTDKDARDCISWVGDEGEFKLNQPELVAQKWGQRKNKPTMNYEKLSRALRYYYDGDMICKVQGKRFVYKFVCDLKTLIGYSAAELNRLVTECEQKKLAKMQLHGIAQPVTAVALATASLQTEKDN
Test: DAPPL (digital affinity profiling via proximity ligation, sequencing); 10 mM Tris-HCl pH 7.5, 50 mM NaCl, 1 mM DTT, 4% glycerol, room temperature, 30 min; GST-TFs on glutathione beads, 16-mer random dsDNA library, 0.1% formaldehyde crosslink after washing; high values mean tight binding
Conditions: protein: recombinant; tags: N-terminal GST; dsDNA, one strand shown
In short: (§1)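 A tag-only sample was pooled with DNA-barcoded human transcription factors that had been expressed in yeast as GST fusions and captured on glutathione beads. The pools were incubated for 30 min at room temperature with 200 nmole of a random double-stranded 16-mer DNA library in Tris/NaCl/DTT/glycerol buffer, then washed, crosslinked with 0.1% formaldehyde, proximity-ligated (BsaI/T4 ligase, 1 h, 37 °C), PCR-amplified and sequenced on an Illumina NextSeq500. Binding signal is each hexamer's read frequency for a factor divided by its frequency for the tag-only sample.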

Sequence	binding signal
TCTTCT	1.21 fold enrichment (6-mer frequency, TF over GST control)
AATCCT	1.34 fold enrichment (6-mer frequency, TF over GST control)
CCCCCT	1.25 fold enrichment (6-mer frequency, TF over GST control)
ACATCC	2.39 fold enrichment (6-mer frequency, TF over GST control)
TTTTGT	1.36 fold enrichment (6-mer frequency, TF over GST control)
ACATAA	1.08 fold enrichment (6-mer frequency, TF over GST control)
TTCTCG	1.55 fold enrichment (6-mer frequency, TF over GST control)
AAATCT	1.23 fold enrichment (6-mer frequency, TF over GST control)
TTCTCC	1.6 fold enrichment (6-mer frequency, TF over GST control)
CTTGCG	1.32 fold enrichment (6-mer frequency, TF over GST control)
ACGTTC	1.33 fold enrichment (6-mer frequency, TF over GST control)
AATTAA	1.22 fold enrichment (6-mer frequency, TF over GST control)
GTTCCT	1.64 fold enrichment (6-mer frequency, TF over GST control)
ACTTAT	1.47 fold enrichment (6-mer frequency, TF over GST control)
AATTTA	1.24 fold enrichment (6-mer frequency, TF over GST control)
CACGAT	1.33 fold enrichment (6-mer frequency, TF over GST control)
CTCTCT	1.56 fold enrichment (6-mer frequency, TF over GST control)
GCCTAC	1.28 fold enrichment (6-mer frequency, TF over GST control)
GCCTCG	1.34 fold enrichment (6-mer frequency, TF over GST control)
AACTAG	1.22 fold enrichment (6-mer frequency, TF over GST control)

Molecular target: T2, ERG (Homo sapiens, UniProt P11308 1-479)
T2 sequence: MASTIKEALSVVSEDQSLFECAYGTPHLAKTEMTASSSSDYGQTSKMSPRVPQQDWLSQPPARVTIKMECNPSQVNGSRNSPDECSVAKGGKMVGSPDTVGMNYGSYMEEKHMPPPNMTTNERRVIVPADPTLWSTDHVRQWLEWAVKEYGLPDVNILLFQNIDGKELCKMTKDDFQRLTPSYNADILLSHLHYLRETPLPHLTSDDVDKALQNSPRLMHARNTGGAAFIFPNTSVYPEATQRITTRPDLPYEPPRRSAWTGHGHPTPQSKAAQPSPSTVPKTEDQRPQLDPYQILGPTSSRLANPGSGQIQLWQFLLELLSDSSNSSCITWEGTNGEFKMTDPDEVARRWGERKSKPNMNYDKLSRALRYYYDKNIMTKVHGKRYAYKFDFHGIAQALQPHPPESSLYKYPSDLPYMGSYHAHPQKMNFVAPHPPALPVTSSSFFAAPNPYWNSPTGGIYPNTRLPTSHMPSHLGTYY
Test: as above
Conditions: protein: recombinant; tags: N-terminal GST; dsDNA, one strand shown
In short: as §1

Sequence	binding signal
TTTTCC	1.76 fold enrichment (6-mer frequency, TF over GST control)
CGATTA	1.16 fold enrichment (6-mer frequency, TF over GST control)
TATTTT	1.39 fold enrichment (6-mer frequency, TF over GST control)
TCCTCG	1.42 fold enrichment (6-mer frequency, TF over GST control)
GTTGCT	1.3 fold enrichment (6-mer frequency, TF over GST control)
TCCGCC	1.69 fold enrichment (6-mer frequency, TF over GST control)
TCTCTG	1.56 fold enrichment (6-mer frequency, TF over GST control)
TTTAAC	1.13 fold enrichment (6-mer frequency, TF over GST control)
ATTGCA	1.21 fold enrichment (6-mer frequency, TF over GST control)
ACGTCT	1.22 fold enrichment (6-mer frequency, TF over GST control)
TCTACT	1.32 fold enrichment (6-mer frequency, TF over GST control)
TCATCC	1.36 fold enrichment (6-mer frequency, TF over GST control)
TATCGA	1.36 fold enrichment (6-mer frequency, TF over GST control)
CTACTC	1.38 fold enrichment (6-mer frequency, TF over GST control)
AATTAC	1.25 fold enrichment (6-mer frequency, TF over GST control)
TCTGGC	1.27 fold enrichment (6-mer frequency, TF over GST control)
CCCGAC	1.43 fold enrichment (6-mer frequency, TF over GST control)
CAAGAT	1.05 fold enrichment (6-mer frequency, TF over GST control)
TTAGCA	1.3 fold enrichment (6-mer frequency, TF over GST control)
CATTTG	1.21 fold enrichment (6-mer frequency, TF over GST control)

Sequence	binding signal
TCTTCT	1.23 fold enrichment (6-mer frequency, TF over GST control)
AATCCT	1.41 fold enrichment (6-mer frequency, TF over GST control)
CCCCCT	1.21 fold enrichment (6-mer frequency, TF over GST control)
ACATCC	3.08 fold enrichment (6-mer frequency, TF over GST control)
TTTTGT	1.39 fold enrichment (6-mer frequency, TF over GST control)
ACATAA	1.17 fold enrichment (6-mer frequency, TF over GST control)
TTCTCG	1.38 fold enrichment (6-mer frequency, TF over GST control)
AAATCT	1.31 fold enrichment (6-mer frequency, TF over GST control)
TTCTCC	1.43 fold enrichment (6-mer frequency, TF over GST control)
CTTGCG	1.35 fold enrichment (6-mer frequency, TF over GST control)
ACGTTC	1.39 fold enrichment (6-mer frequency, TF over GST control)
AATTAA	1.26 fold enrichment (6-mer frequency, TF over GST control)
GTTCCT	1.86 fold enrichment (6-mer frequency, TF over GST control)
ACTTAT	1.37 fold enrichment (6-mer frequency, TF over GST control)
AATTTA	1.19 fold enrichment (6-mer frequency, TF over GST control)
CACGAT	1.24 fold enrichment (6-mer frequency, TF over GST control)
CTCTCT	1.62 fold enrichment (6-mer frequency, TF over GST control)
GCCTAC	1.25 fold enrichment (6-mer frequency, TF over GST control)
GCCTCG	1.45 fold enrichment (6-mer frequency, TF over GST control)
AACTAG	1.21 fold enrichment (6-mer frequency, TF over GST control)

Molecular target: ELF1 (Homo sapiens, UniProt P32519 1-619)
Test: as above
Conditions: protein: recombinant; tags: N-terminal GST; dsDNA, one strand shown
In short: as §1

ELF1, sequence (P32519 whole entry): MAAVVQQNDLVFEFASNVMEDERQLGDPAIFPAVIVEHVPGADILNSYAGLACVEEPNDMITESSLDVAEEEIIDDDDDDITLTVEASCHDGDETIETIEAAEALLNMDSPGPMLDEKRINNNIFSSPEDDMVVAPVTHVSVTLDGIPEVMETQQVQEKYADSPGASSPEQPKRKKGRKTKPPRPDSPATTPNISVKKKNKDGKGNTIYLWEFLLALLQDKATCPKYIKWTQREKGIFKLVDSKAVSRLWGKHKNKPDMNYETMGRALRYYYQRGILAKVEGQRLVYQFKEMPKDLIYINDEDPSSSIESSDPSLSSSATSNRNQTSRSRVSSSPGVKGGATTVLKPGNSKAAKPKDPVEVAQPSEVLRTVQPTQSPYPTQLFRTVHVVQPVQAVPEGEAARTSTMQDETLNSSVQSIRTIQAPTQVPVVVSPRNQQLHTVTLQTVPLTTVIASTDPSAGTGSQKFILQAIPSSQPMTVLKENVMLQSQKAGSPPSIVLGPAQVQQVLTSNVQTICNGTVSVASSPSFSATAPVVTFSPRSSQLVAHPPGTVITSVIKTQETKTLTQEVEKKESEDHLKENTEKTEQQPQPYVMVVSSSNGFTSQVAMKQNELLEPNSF

Sequence	binding signal
TTTTCC	1.6 fold enrichment (6-mer frequency, TF over GST control)
CGATTA	1.15 fold enrichment (6-mer frequency, TF over GST control)
TATTTT	1.31 fold enrichment (6-mer frequency, TF over GST control)
TCCTCG	1.47 fold enrichment (6-mer frequency, TF over GST control)
GTTGCT	1.31 fold enrichment (6-mer frequency, TF over GST control)
TCCGCC	1.7 fold enrichment (6-mer frequency, TF over GST control)
TCTCTG	1.66 fold enrichment (6-mer frequency, TF over GST control)
TTTAAC	1.21 fold enrichment (6-mer frequency, TF over GST control)
ATTGCA	1.17 fold enrichment (6-mer frequency, TF over GST control)
ACGTCT	1.17 fold enrichment (6-mer frequency, TF over GST control)
TCTACT	1.35 fold enrichment (6-mer frequency, TF over GST control)
TCATCC	1.41 fold enrichment (6-mer frequency, TF over GST control)
TATCGA	1.36 fold enrichment (6-mer frequency, TF over GST control)
CTACTC	1.44 fold enrichment (6-mer frequency, TF over GST control)
AATTAC	1.26 fold enrichment (6-mer frequency, TF over GST control)
TCTGGC	1.14 fold enrichment (6-mer frequency, TF over GST control)
CCCGAC	1.42 fold enrichment (6-mer frequency, TF over GST control)
CAAGAT	1.06 fold enrichment (6-mer frequency, TF over GST control)
TTAGCA	1.18 fold enrichment (6-mer frequency, TF over GST control)
CATTTG	1.24 fold enrichment (6-mer frequency, TF over GST control)

Sequence	binding signal
TCTTCT	1.25 fold enrichment (6-mer frequency, TF over GST control)
AATCCT	1.36 fold enrichment (6-mer frequency, TF over GST control)
CCCCCT	1.33 fold enrichment (6-mer frequency, TF over GST control)
ACATCC	2.35 fold enrichment (6-mer frequency, TF over GST control)
TTTTGT	1.33 fold enrichment (6-mer frequency, TF over GST control)
ACATAA	1.13 fold enrichment (6-mer frequency, TF over GST control)
TTCTCG	1.36 fold enrichment (6-mer frequency, TF over GST control)
AAATCT	1.3 fold enrichment (6-mer frequency, TF over GST control)
TTCTCC	1.56 fold enrichment (6-mer frequency, TF over GST control)
CTTGCG	1.39 fold enrichment (6-mer frequency, TF over GST control)
ACGTTC	1.4 fold enrichment (6-mer frequency, TF over GST control)
AATTAA	1.27 fold enrichment (6-mer frequency, TF over GST control)
GTTCCT	1.72 fold enrichment (6-mer frequency, TF over GST control)
ACTTAT	1.46 fold enrichment (6-mer frequency, TF over GST control)
AATTTA	1.24 fold enrichment (6-mer frequency, TF over GST control)
CACGAT	1.27 fold enrichment (6-mer frequency, TF over GST control)
CTCTCT	1.76 fold enrichment (6-mer frequency, TF over GST control)
GCCTAC	1.21 fold enrichment (6-mer frequency, TF over GST control)
GCCTCG	1.42 fold enrichment (6-mer frequency, TF over GST control)
AACTAG	1.16 fold enrichment (6-mer frequency, TF over GST control)
